From PubChem
KCNQ2 block: rat KCNQ2 potassium channel inhibitors, primary screen, cell-based, CHO-K1, FluxOR thallium flux, B-score | Potassium voltage-gated channel subfamily KQT member 2 (Rattus norvegicus), O88943 | 20 min; hits give low values | B-score at 10 µM | 1.1% of 310,000 active | AID 2156, 2009;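 active means fluorescence ratio B-score at most minus 3 library SDs, with starting brightness B-score within 2 library SDs, cut at about -5.5 in these data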
Target sequence (O88943 whole entry, looked up): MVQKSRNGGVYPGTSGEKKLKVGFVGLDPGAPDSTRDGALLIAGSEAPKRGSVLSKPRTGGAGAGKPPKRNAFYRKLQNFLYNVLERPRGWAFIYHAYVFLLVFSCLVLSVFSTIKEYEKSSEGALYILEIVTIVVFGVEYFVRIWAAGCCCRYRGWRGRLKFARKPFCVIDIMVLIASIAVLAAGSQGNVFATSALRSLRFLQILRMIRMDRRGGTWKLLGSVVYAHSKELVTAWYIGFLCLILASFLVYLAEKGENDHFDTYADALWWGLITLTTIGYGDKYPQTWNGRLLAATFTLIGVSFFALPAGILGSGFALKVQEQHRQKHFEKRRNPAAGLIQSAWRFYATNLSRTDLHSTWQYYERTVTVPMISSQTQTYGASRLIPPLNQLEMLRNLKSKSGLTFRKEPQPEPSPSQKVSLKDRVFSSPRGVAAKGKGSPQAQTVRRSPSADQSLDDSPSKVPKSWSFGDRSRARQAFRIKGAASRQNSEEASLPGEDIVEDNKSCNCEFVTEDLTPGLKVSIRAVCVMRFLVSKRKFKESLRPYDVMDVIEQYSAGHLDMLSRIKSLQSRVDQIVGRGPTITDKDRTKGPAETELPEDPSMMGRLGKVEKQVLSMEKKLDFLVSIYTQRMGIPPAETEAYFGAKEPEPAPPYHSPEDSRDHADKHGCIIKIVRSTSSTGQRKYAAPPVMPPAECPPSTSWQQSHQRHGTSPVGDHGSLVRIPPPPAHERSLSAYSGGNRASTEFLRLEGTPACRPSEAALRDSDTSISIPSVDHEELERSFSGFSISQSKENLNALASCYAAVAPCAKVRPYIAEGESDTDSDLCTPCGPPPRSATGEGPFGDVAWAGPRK
KCNQ2 pot: potentiators of rat KCNQ2 potassium channel. CHO-K1 KCNQ2, FluxOR thallium flux fluorescence; hits give high values. 0.54% of 310,000 active. B-score at 10 µM. Potassium voltage-gated channel subfamily KQT member 2 (Rattus norvegicus), O88943;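 active means fluorescence ratio B-score at least 3 SD of library B-scores, with initial fluorescence B-score within 3 of them, cut at about 5.3 in these data; same plate scores as AID 2156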;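 further: B-score of peak minus minimum over baseline fluorescence ratio after K+ and Tl+ stimulus; positive B-score means potentiation of KCNQ2 with more thallium influx and brighter signal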
Kir21 conf inh: mouse Kir2.1 channel blockers, retest, confirmation, cell-based, FluxOR thallium flux, duplicate. AID 2032, 2009. shares compounds with KCNQ2 pot. Tl flux remaining, % of negative control (hits give low values), % at 10 µM. 41% of 2,300 active. Kir2.1-expressing cells, FluxOR thallium flux fluorescence; hits give low values;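 active means Primary-screen hit whose thallium flux fell at least 3 control SD below untreated wells in both duplicates, with normal baseline fluorescence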;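 further: 0% = blank wells without stimulus and 100% = stimulated no-compound controls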
HEK293 Tl flux: alters thallium flux in parental HEK293 cells, Kir2.1 counter-screen; shares compounds with KCNQ2 pot; FluxOR thallium flux fluorescence; 0% = unstimulated blank wells; FluxOR signal as % of negative control (100 = no effect), % at 10 µM; 19% of 2,300 active;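 active means dye signal at least 3 control SD above or below untreated wells in both duplicates, raw fluorescence within 3, either direction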;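 further: percent is based on the flux ratio of peak minus minimum fluorescence over baseline F0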
CHO-K1 Tl ctr: nonspecific thallium flux increase in parental CHO-K1, confirmation, counter-screen for KCNQ2 potentiator project, cell-based, FluxOR thallium flux, duplicate; shares compounds with KCNQ2 pot; parental CHO-K1 cells, FluxOR thallium flux fluorescence; zero = vehicle mean+3SD, 100% = vehicle-minus-blank window; activity increase over 3SD of controls, % at 10 µM; 43% of 1,200 active;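 active means signal rise of at least 3 SD above the untreated control mean, in both duplicate wells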;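 further: counter screen of KCNQ2 potentiator hits so any rise reflects channel-independent effects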
KCNQ1 pot spec: human KCNQ1 channel potentiation off-target, confirmation, selectivity assay for KCNQ2 potentiator project, cell-based, CHO, FluxOR thallium flux. CHO KCNQ1 stable, FluxOR thallium flux fluorescence; beyond 3SD, as % of vehicle-control signal. 28% of 1,200 active. shares compounds with KCNQ2 pot. activation over 3SD threshold, % at 10 µM;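 active means fluorescence ratio rise of at least 3 SD of vehicle wells above their mean, in both replicate wells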;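 further: 0% = vehicle mean plus 3 SD and 100% = vehicle minus unstimulated blank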
KCNQ2 pot confirm: rat KCNQ2 channel potentiators, confirmation, cell-based, CHO, FluxOR thallium flux, duplicate; shares compounds with KCNQ2 pot; CHO-KCNQ2 cells, FluxOR thallium flux fluorescence; potentiation, less the hit threshold, % at 10 µM; 68% of 1,200 active; AID 2287, 2010;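 active means fluorescence ratio rising 3 SD or more over the vehicle control mean in both replicates, plus primary screen hit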;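 further: peak minus minimum thallium fluorescence divided by baseline after K/Tl stimulus; 0% = vehicle mean plus 3 SD and 100% = vehicle minus unstimulated blank difference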
Kir2-1 sel: mouse Kir2.1 channel activation off-target, confirmation, selectivity assay for KCNQ2 potentiator project, cell-based, HEK293, FluxOR thallium flux | shares compounds with KCNQ2 pot | HEK293 Kir2.1, FluxOR thallium flux fluorescence | activity over 3SD threshold, % at 10 µM | 2% of 1,200 active;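 active means fluorescence ratio rise of at least 3 SD above the vehicle-control mean, seen in both replicates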;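 further: 0% = vehicle mean plus 3 SD and 100% = vehicle minus no-stimulus blank window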
KCNQ2 W236L pot: potentiators of retigabine-insensitive KCNQ2 W236L, mechanism study for KCNQ2 potentiator project, cell-based, rat KCNQ2 W236L, CHO, automated patch clamp; AID 2558, 2010; automated patch clamp current; shares compounds with KCNQ2 pot; 10% of 940 active; current increase over 3SD of negative controls (%), hits give high values, % at 25 µM;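 active means current increase at least 3 SD of the untreated controls above them in both duplicate recordings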
Active calls of the source: *; i = inactive; . = no result given. An excerpt weighted towards active compounds, which were near 1.6% of everything screened.

SMILES	KCNQ2 block	KCNQ2 pot	Kir21 conf inh	HEK293 Tl flux	others
COc1ccc(-c2noc(=O)n2CC(=O)N2CCC(Cc3ccccc3)CC2)cc1	i	0.06	.	.
COc1cc(NC(=O)CCc2nnc3ccc(N4CCCCC4)nn23)cc(OC)c1OC	i	.	.	.
O=[N+]([O-])c1ccc(Cl)c(S(=O)(=O)/N=C(/c2ccccc2)N2CCOCC2)c1	i	.	.	.
CC(C)Cc1nnc(NC(=O)CCC(=O)N2CCN(c3ccc(F)cc3)CC2)s1	i	0.89	.	.
Cc1cc(NC(=O)CSc2nnc(COc3cccc(C)c3C)n2Cc2ccco2)no1	i	0.07	.	.
COc1ccc(C(=O)Nc2cccc(C)c2)cc1S(=O)(=O)N1CCOCC1	i	0.04	.	.
CC1CCc2c(sc3[nH]c(=S)n(C)c(=O)c23)C1 (configuration not stated)	i	20*	i	396%*	CHO-K1 Tl ctr=54*;KCNQ1 pot spec=-19;KCNQ2 pot confirm=69*;Kir2-1 sel=-9;KCNQ2 W236L pot=i
CCOC(=O)C(NC(C)=O)C(OC(C)=O)c1cccc(N(CCO)CCO)c1 (configuration not stated)	i	0.93	.	.
COc1ccc(C(C(=O)NCC2CCCO2)N(C(=O)CNC(=O)c2cccs2)c2ccc(C(C)=O)cc2)cc1OC (configuration not stated)	i	0.06	.	.
CCn1ncc(Cl)c1C(=O)NC(=S)Nc1ccccc1Br	i	7.1*	i	232%*	CHO-K1 Tl ctr=12*;KCNQ1 pot spec=55*;KCNQ2 pot confirm=53*;Kir2-1 sel=-14;KCNQ2 W236L pot=i
Cc1cc(C)c(OCC(=O)NCC(C)(C)N2CCOCC2)c(C)c1	i	0.75	.	.
Cn1nc(C(=O)NC2CCCCC2)c2c1-c1ccccc1SC2	i	.	.	.
COc1ccccc1CNc1ncc(-c2ccc(F)cc2)n1C	i	0.13	.	.
COc1cc(C)c(NC(=O)Cc2ccsc2)cc1OC	i	0.02	.	.
O=C(Cc1csc(-c2ccccc2)n1)NCc1ccc(F)cc1	i	.	.	.
CCOc1cc(/C=N/O)ccc1OS(=O)(=O)c1ccc(C)cc1	i	0.06	48%*	i
CCC(=O)c1ccc(OCC(=O)OCC(=O)NCC2CCCO2)cc1 (configuration not stated)	i	.	.	.
Cc1ccc(/C=C/C(=O)OCc2nc(N)nc(Nc3ccccc3C)n2)o1	i	6.9*	i	i	CHO-K1 Tl ctr=144*;KCNQ1 pot spec=-6;KCNQ2 pot confirm=2.1*;Kir2-1 sel=-46;KCNQ2 W236L pot=i
O=C(CN1c2ccccc2S(=O)(=O)c2ccccc21)NCc1ccc(F)cc1	i	.	.	.
O=C(Cc1ccccc1)Nc1ccc2c(c1)CCC2	i	6.5*	i	i	CHO-K1 Tl ctr=17*;KCNQ1 pot spec=-17;KCNQ2 pot confirm=81*;Kir2-1 sel=-31;KCNQ2 W236L pot=i
COc1cccc2sc(Nc3nnc(-c4cccs4)o3)nc12	i	10*	i	350%*	CHO-K1 Tl ctr=80*;KCNQ1 pot spec=-22;KCNQ2 pot confirm=50*;Kir2-1 sel=-19;KCNQ2 W236L pot=i
COc1ccc(-c2csc3ncnc(N4CCN(c5cccc(OC)c5)CC4)c23)cc1	i	.	.	.
CC(C)N(CCNC(=O)c1nn(Cc2ccccc2)c(=O)c2ccccc12)C(C)C	i	0.17	.	.
Cc1ccccc1CNC(=O)C(=O)NCCC1CCCCN1S(=O)(=O)c1cccs1 (configuration not stated)	i	.	.	.
CCN1C(=O)[C@H]2[C@@H](c3ccc(-c4ccc(OC)cc4)c(OC)c3)N3CCCC[C@@]3(C(=O)OC)[C@H]2C1=O	i	.	.	.
COc1ccc(N2CC(C(=O)Nc3ccccc3C(=O)NC3CC3)CC2=O)cc1 (configuration not stated)	i	1.5	.	.
CCNC(=S)N/N=C/c1sc(N2CCCCC2)nc1-c1cccs1	i	0.14	.	.
O=C(Nc1cccnc1)c1ccc(Cl)c(Cl)c1	i	8.1*	i	i	CHO-K1 Tl ctr=18*;KCNQ1 pot spec=-6;KCNQ2 pot confirm=21*;Kir2-1 sel=-32;KCNQ2 W236L pot=11%*
CC1=C(C)/C(=N\OS(=O)(=O)c2ccccc2)C=CC1=O	i	6.9*	69%*	i	CHO-K1 Tl ctr=17*;KCNQ1 pot spec=-17;KCNQ2 pot confirm=28*;Kir2-1 sel=-64;KCNQ2 W236L pot=57%*
